“And” between values parts separate entries of the source, which are not always exact repeats. Equal values may be shown once. Records with an inconclusive call do not appear. A structure can be active in one record and inactive in another. The source made the active and inactive calls. Unless noted, the call rests on the fitted dose curve; in most records, active means well fitted curve in the direction sought with a large enough effect; inconclusive means small, poorly fitted or top-dose-only effect, or another doubt; inactive means no such curve, though single readings can be large; an effect the other way counts as inactive or inconclusive.
Experiments:
[1] = Cellular Toxicity (caspase-3) H-4-II-E (AID 663);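 further: cells exposed to compound for 16 hr before readout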
Method in brief: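 Luminescence from caspase-cleaved aminoluciferin substrate, read 20 min after reagent addition, reports caspase 3/7 activation in rat H-4-II-E cells after 16 hr compound exposure. Normalized to DMSO (basal) and 100 uM tamoxifen (100%); AC50 from Hill fits.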

[2] = Cellular Toxicity (caspase-3) Hek293 (AID 664); conditions: HEK293 caspase-3 activation; caspase-3 activation: at 92.2 µM (top of the series), DMSO = 0%, 100 µM tamoxifen = 100%;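 further: cells exposed to compound for 16 h at 37 °C before readout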
Method in brief: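 Activation of caspase-3/7 is measured as increased luminescence from cleaved peptide-aminoluciferin substrate in HEK293 cells treated 16 hours at 37 °C. AC50 values come from Hill-equation fits of concentration-response data.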

[3] = Cellular Toxicity (caspase-3) N2a (AID 665);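 further: compound exposure lasted 16 h at 37 °C before readout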
Method in brief: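 Plated mouse neuroblastoma N2a cells received titrated compounds for 16 h in complete medium. Caspase activity was then detected with a peptide-aminoluciferin luminescent reagent.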

[4] = Cellular Toxicity (caspase-3) Renal Proximal Tubule (AID 667);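 further: cells exposed to compound for 16 hours at 37 °C before detection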
Method in brief: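 Caspase-Glo 3/7 read-out, rat primary kidney proximal tubule cells. Compound exposure 16 h, 37 °C; detection after 1 h at RT. Activity scaled to DMSO and 10 uM staurosporine.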

[5] = molecular target: Guanine nucleotide-binding protein G(i) subunit alpha-1 (Homo sapiens) (UniProt P63096); assay: qHTS Assay for Inhibitors of RGS12 GoLoco Motif Activity (Green Fluorophore) (AID 879); further: potency means the concentration at half of the fitted maximal effect
Chain of Guanine nucleotide-binding protein G(i) subunit alpha-1 (Homo sapiens) (P63096 whole entry, looked up): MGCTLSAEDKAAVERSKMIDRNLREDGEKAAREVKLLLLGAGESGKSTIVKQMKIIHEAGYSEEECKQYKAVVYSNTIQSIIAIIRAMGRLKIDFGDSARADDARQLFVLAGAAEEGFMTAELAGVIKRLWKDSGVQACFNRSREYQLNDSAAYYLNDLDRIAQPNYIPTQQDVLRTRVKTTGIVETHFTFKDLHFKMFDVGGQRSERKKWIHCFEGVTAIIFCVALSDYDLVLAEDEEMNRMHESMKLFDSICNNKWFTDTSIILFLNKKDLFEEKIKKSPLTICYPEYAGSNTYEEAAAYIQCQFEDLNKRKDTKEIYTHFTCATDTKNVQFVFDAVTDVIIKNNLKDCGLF
Method in brief: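 Fluorescence polarization assay: 50 nM Gαi1 with 10 nM FITC-labeled RGS12 GoLoco peptide in 10 mM Tris pH 7.5, 150 mM NaCl, 0.1 mM GDP, 0.05% NP40, 10 min at room temperature with compound.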

[6] = molecular target: Cytochrome P450 3A4 (Homo sapiens) (UniProt P08684); assay: qHTS Assay for Activators of Cytochrome P450 3A4 (AID 885); further: nearly all actives have a fitted effect of over 65% in size
Chain of Cytochrome P450 3A4 (Homo sapiens) (P08684 whole entry, looked up): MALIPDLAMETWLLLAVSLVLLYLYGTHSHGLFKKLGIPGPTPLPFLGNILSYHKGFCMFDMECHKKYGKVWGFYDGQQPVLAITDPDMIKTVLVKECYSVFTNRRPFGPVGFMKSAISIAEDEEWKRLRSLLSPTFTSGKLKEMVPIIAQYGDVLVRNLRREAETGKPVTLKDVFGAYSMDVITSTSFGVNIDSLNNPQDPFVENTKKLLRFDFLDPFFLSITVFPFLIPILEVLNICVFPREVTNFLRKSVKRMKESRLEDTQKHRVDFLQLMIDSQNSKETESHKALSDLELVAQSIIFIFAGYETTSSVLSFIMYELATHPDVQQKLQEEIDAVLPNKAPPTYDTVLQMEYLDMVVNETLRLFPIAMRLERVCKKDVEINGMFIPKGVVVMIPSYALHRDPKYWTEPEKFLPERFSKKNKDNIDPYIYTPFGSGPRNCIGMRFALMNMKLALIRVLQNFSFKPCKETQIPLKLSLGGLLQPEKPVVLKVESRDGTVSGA
Method in brief: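 Human CYP3A4 (20 nM) with Luciferin-PPXE at 25 uM (its KM) in 200 mM KPO4; 10 min compound preincubation, then NADPH regeneration and 60 min reaction at RT. Luciferin read by luminescence; normalized to 57 uM ketoconazole full inhibition.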

[7] = molecular target: Cytochrome P450 2D6 (Homo sapiens) (UniProt P10635); assay: qHTS Assay for Inhibitors and Substrates of Cytochrome P450 2D6 (AID 891); further: nearly all actives have a fitted effect of over 60% in size; further: potency means the concentration at half of the fitted maximal effect
Chain of Cytochrome P450 2D6 (Homo sapiens) (P10635 whole entry, looked up): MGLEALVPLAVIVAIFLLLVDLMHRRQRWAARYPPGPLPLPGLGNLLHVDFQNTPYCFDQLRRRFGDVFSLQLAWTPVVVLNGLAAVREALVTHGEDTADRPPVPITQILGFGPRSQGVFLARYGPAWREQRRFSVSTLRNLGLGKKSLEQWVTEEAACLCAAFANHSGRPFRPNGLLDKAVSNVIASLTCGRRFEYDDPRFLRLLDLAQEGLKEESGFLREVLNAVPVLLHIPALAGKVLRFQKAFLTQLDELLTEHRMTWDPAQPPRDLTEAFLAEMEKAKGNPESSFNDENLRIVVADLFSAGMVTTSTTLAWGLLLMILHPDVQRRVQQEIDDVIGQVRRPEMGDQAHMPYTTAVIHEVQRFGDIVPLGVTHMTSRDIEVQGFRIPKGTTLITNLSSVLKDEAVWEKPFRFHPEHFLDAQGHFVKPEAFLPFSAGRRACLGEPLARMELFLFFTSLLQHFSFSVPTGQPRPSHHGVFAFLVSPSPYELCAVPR
Method in brief: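 Human CYP2D6 (5 nM) with 30 uM Luciferin-ME EGE (at Km) in 100 mM KPO4, compound preincubated 10 min, then NADPH regeneration system for 60 min at room temperature. Luciferin read by luminescence; normalized to 1.43 uM quinidine.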

[8] = Confirmation and Secondary Assay for Modulators of Hemoglobin Beta Chain Splicing at IVS2 654 locus (AID 910);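 further: per-well total GFP intensity by laser scanning cytometry after 2-day treatment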
Method in brief: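 HeLa cells stably carrying EGFP interrupted by mutant beta-globin IVS2-654 intron (CMV-driven) were treated with compound for 2 days at 37C; corrected splicing was scored as total peak GFP intensity per well (488 nm excitation, 500-520 nm emission).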

[9] = qHTS Assay for Identification of Small Molecule Agonists for Thrombopoietin (TPO) Signaling Pathway (AID 917); further: potency means the concentration at half of the fitted maximal effect
Method in brief: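 IL-3-dependent murine pro-B Ba/F3 cells, stably transfected with human TPO receptor and GpIIb-promoter luciferase, are incubated 24 hrs at 37 C with test compound and 26 pM TPO; luciferase signal is read after 10 min at room temperature.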

[10] = Cell Viability - LYMP2-001 (AID 921);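 further: cells exposed to compound for 24 h at 37 °C; nearly all actives have a fitted effect of over 70% in size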
Method in brief: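 A lymphoblastoid cell line of human origin was treated with library compounds across a concentration series for 24 hours, and viable cell number was estimated from ATP-driven luciferase light output. Hill modeling gave AC50.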

[11] = Confirmation and Secondary Assay for Modulators of Hemoglobin Beta Chain Splicing at IVS2 705 locus (AID 930);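 further: HeLa cells stably expressing the EGFP-705 splicing reporter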
Method in brief: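 Restored EGFP fluorescence after 2-day compound exposure reports splicing correction in IVS2-705 EGFP reporter HeLa cells; positive control was 500 nM splice-blocking PNA oligo. Signal measured as well total peak GFP intensity (488 nm excitation).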

[12] = molecular target: Pyruvate kinase (Leishmania mexicana) (UniProt Q27686); assay: qHTS Validation Assay for Inhibitors of Leishmania Mexicana Pyruvate Kinase (AID 945); further: potency means the concentration at half of the fitted maximal effect
Chain of Pyruvate kinase (Leishmania mexicana) (Q27686 2-499 E452W): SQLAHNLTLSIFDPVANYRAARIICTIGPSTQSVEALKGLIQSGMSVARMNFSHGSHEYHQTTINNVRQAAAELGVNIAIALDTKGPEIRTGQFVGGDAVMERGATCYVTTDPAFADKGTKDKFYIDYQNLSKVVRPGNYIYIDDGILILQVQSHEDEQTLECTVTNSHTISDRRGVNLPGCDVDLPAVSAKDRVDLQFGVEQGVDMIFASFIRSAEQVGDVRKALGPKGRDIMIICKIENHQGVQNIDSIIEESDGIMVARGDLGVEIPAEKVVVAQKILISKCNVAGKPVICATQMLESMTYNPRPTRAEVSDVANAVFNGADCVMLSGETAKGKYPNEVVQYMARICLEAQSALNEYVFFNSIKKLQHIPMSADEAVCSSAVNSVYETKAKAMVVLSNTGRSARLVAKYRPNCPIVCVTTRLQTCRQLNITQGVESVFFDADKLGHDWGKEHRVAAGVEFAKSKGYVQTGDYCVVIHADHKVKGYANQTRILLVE
Method in brief: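 Purified LmPYK (E451W mutant, 0.2 nM) was incubated 1 h at room temperature with 0.5 mM PEP and 0.1 mM ADP in 50 mM imidazole pH 7.2, 50 mM KCl, 7 mM MgCl2; ATP formed was read by PKLight luminescence, normalized to DMSO wells.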

[13] = MultiTox-Fluor Cytotoxicity Assay - LYMP1-001 - Dead Cells (AID 946)
Method in brief: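 LYMP1-001 lymphoblastoid cells (2500/well) treated 16 h at 37 C. Dead-cell protease cleavage of bis-AAF-R110 read at Ex/Em 485/520. Normalized to DMSO and 15 uM tetraoctylammonium bromide; AC50 from Hill fits.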

[14] = MultiTox-Fluor Cytotoxicity Assay - LYMP1-001 - Live Cells (AID 947)
[15] = qHTS Assay for Identification of Small Molecule Antagonists for Thrombopoietin (TPO) Signaling Pathway (AID 918); conditions: TPO-dependent cell signaling reporter, antagonist mode; further: potency means the concentration at half of the fitted maximal effect; nearly all actives have a fitted effect of over 60% in size
Method in brief: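 First, Ba/F3 reporter cells expressing human TPO receptor were held overnight without IL-3. Next, compound and 26 pM TPO were added. After 24 hrs incubation at 37 C, luciferase luminescence under the Glycoprotein IIb promoter was recorded.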

[16] = qHTS Assay for Identification of Small Molecule Antagonists for NFkB Signaling Pathway (AID 895; active means well fitted inhibition curve with a large enough effect in the signal ratio, with a control signal flat, not every such curve was filed as active; the % refers to the signal ratio; further: potency means the concentration at half of the fitted maximal effect)
Method in brief: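 NFkB-bla ME-180 cervical carcinoma cells with beta-lactamase reporter under NFkB response element; compounds added, then TNF alpha at 10 pM final (EC50), 5 h at 37 C. LiveBLAzer substrate 2 h, room temperature; emission 460/530 nm at 405 nm excitation.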

[17] = molecular target: Muscarinic acetylcholine receptor M1 (Rattus norvegicus) (UniProt P08482); assay: qHTS Assay for Antagonists of Acetylcholine Muscarinic M1 Receptor: Measurement of IP-One Response (AID 944); further: nearly all actives have a fitted effect of over 75% in size; further: potency means the concentration at half of the fitted maximal effect
Chain of Muscarinic acetylcholine receptor M1 (Rattus norvegicus) (P08482 whole entry, looked up): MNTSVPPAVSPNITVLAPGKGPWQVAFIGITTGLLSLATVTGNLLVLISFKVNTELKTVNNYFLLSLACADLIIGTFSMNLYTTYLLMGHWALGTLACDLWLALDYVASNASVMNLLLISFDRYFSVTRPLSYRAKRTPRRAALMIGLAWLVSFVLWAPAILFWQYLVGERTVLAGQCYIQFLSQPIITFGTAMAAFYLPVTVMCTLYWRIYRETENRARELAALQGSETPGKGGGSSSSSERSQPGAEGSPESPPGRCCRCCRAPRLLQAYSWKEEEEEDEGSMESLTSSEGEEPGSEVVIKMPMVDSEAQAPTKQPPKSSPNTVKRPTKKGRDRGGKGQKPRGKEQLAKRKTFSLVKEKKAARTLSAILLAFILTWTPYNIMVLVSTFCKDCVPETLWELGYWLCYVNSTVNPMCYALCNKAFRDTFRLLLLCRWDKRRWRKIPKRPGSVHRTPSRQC
Method in brief: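 Steps: plate transfected CHO-M1 cells overnight; add test compound, 10 min; add carbachol (200 nM, EC80) in stimulation buffer with LiCl; incubate 30 min; add labelled IP1 tracer and anti-IP1 antibody in lysis buffer; read HTRF after 10 min.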

[18] = molecular target: Cytochrome P450 2C19 (Homo sapiens) (UniProt P33261); assay: qHTS Assay for Inhibitors and Substrates of Cytochrome P450 2C19 (AID 899); further: nearly all actives have a fitted effect of over 60% in size; further: potency means the concentration at half of the fitted maximal effect
Chain of Cytochrome P450 2C19 (Homo sapiens) (P33261 whole entry, looked up): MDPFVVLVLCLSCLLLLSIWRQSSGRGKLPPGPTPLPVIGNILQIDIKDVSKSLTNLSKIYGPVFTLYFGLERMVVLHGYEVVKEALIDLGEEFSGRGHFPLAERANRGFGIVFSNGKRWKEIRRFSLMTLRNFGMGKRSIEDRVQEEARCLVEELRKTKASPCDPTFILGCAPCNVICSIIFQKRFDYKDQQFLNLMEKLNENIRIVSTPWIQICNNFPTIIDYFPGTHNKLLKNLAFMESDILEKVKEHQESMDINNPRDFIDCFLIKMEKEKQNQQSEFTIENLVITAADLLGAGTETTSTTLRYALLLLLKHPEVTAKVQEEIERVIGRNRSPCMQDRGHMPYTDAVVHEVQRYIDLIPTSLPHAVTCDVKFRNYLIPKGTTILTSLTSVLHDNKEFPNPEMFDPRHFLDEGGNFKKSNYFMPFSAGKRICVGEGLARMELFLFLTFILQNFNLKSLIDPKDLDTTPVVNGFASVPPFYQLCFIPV
Method in brief: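 In 50mM KPO4, the reaction held 5nM enzyme and KM-level (10uM) Luciferin-H EGE; it ran 60 min at 37C after NADPH regeneration and a 10 min compound preincubation. Luminescence values were scaled to 57uM ketoconazole as complete inhibition.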

[19] = molecular target: Muscarinic acetylcholine receptor M1 (Rattus norvegicus) (UniProt P08482); assay: qHTS Assay for Antagonists of Acetylcholine Muscarinic M1 Receptor: Kinetic Measurement of Intracellular Calcium Response (AID 943); further: nearly all actives have a fitted effect of over 75% in size; further: potency means the concentration at half of the fitted maximal effect
Method in brief: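 Intracellular calcium flux, recorded with Fluo-4 in a kinetic plate reader, served as signal; the response to carbachol at EC80 (100 nM final) was taken as maximal over minimal fluorescence after a 10 min compound pre-incubation in rat M1-CHO cells.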

Measured: Potency

Nc1c2c(nc3ccccc13)CCCC2
active: [7] 5.01 µM
not listed: [15] | [16] | [17] | [18] | [19]
inactive: all other assays above

Cc1ccc(-c2cc(C(F)(F)F)nn2-c2ccc(S(N)(=O)=O)cc2)cc1
inactive: [2] | [3] | [4] | [8] | [10] | [11] | [13]

Fc1ccc([C@@H]2CCNC[C@H]2COc2ccc3c(c2)OCO3)cc1
inactive: [5] | [6] | [12]
active: [15] 12.6 µM

OCCN(CCO)c1nc(N2CCCCC2)c2nc(N(CCO)CCO)nc(N3CCCCC3)c2n1
inactive: [7] | [8] | [11] | [12]
active: [5] 10 µM | [7] 12.6 µM and 10 µM

O=C1c2c(O)ccc(O)c2C(=O)c2c(NCCNCCO)ccc(NCCNCCO)c21
active: [16] 2 µM | [15] 0.0251 µM | [17] 5.01 µM
inactive: [5] | [8] | [11]

CN1CCC(=C2c3ccccc3CC(=O)c3sccc32)CC1
inactive: [5] | [8] | [9] | [11] | [12]
active: [7] 7.94 µM and 3.16 µM and 5.01 µM

O=C(c1ccc(F)cc1)C1CCN(CCn2c(=O)[nH]c3ccccc3c2=O)CC1
inactive: [5] | [8] | [9] | [11] | [17] | [12]

COC(=O)Nc1nc2ccc(C(=O)c3cccs3)cc2[nH]1
inactive: [5] | [7] | [18] | [8] | [11] | [12]

Cn1cnc2c1c(=O)[nH]c(=O)n2C
inactive: [5] | [16] | [8] | [9] | [11] | [17] | [12]

CCc1cccc2c3c([nH]c12)C(CC)(CC(=O)O)OCC3 (stereo not drawn)
inactive: [5] | [8] | [9] | [11] | [12]

Cn1ccc2cc3c(cc21)CCN3C(=O)Nc1cccnc1
active: [9] 1 µM | [12] 7.94 µM
inactive: [5] | [6] | [19]

O=C(C1CCCCC1)N1CC(=O)N2CCc3ccccc3C2C1 (stereo not drawn)
inactive: [5] | [6] | [16] | [8] | [9] | [11]

CCOC(=O)C(C)(C)Oc1ccc(Cl)cc1
inactive: [5] | [16] | [9] | [17] | [12]

Nc1nnc(-c2cccc(Cl)c2Cl)c(N)n1
inactive: [5] | [16] | [9] | [12]
inactive and 6.31 µM (active): [7]

COc1nc(C)nc(Cl)c1NC1=NCCN1
inactive: [5] | [18] | [9] | [12]

Clc1ccc2c(c1)C(N1CCNCC1)=Nc1ccccc1O2
active: [15] 10 µM
inactive: [5] | [6] | [18] | [8] | [11] | [12]

O=C1N(c2ccccc2)c2ccccc2C1(Cc1ccncc1)Cc1ccncc1
active: [18] 3.16 µM and 199 nM
inactive: [5] | [7] | [19] | [17] | [12]

CN1CCC(=C2c3ccccc3C=Cc3ccccc32)CC1
inactive: [5] | [9] | [12]
active: [7] 2.51 µM and 3.98 µM

O=C(Nc1ccc([N+](=O)[O-])cc1Cl)c1cc(Cl)ccc1O
inactive: [5] | [6] | [8] | [11]
active: [9] 0.1 µM | [12] 2.51 µM

CN(C)CCC=C1c2ccccc2C=Cc2ccccc21
inactive: [5] | [8] | [11] | [12]
active: [7] 6.31 µM | [19] 0.0316 µM | [17] 0.112 µM

NCCCCCC(=O)O
inactive: [5] | [8] | [9] | [11] | [12]

CC(C)Cc1ccc(C(C)C(=O)O)cc1 (stereo not drawn)
inactive: [5] | [8] | [9] | [11] | [12]

Cc1ccccc1N1C(=O)c2cc(S(N)(=O)=O)c(Cl)cc2NC1C (stereo not drawn)
inactive: [5] | [6] | [8] | [9] | [11] | [12]
